The list is not random: actives were taken first. Their share in the collection is about 2.1%.
Sa ugtP lethal: growth inhibition of ugtP-null S. aureus, primary screen, RN4220 ugtP deletion, OD600; 16 h; AID 1259309, 2017; hit rate 0.54% among 330,000; growth inhibition, % (test concentration not listed); in the data active means growth inhibition above about 68%;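 further: plate controls were untreated wells for no effect and antibiotic for full effect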
PrP 5UTR inh: inhibition of PrP 5' UTR reporter expression; cell-based PrP 5' UTR mRNA reporter, plate reader; inhibition, % (no concentration beside the values); hit rate 0.35% among 340,000; AID 488862, 2010; in the data active means inhibition above about 52%; further: 0 = median of the neutral control wells
PrPC surface inh: inhibitors of human cell surface prion protein PrPC, primary screen, cell-based, TR-FRET | inhibition, % at 13.8 µM | hit rate 0.43% among 370,000 | TR-FRET read-out | AID 720596, 2013 | Major prion protein (Homo sapiens), P04156; in the data active means inhibition above about 24%; further: 0% = median of the test wells and 100% = reference compound wells
CCHF vOTU inh-1: CCHFV vOTU protease inhibitors, primary screen, biochemical, Pep-AMC substrate, fluorescence. inhibition, % at 11.5 µM. hit rate 0.55% among 370,000. AID 651958, 2012; further: 0% = vehicle wells with enzyme and 100% = no enzyme wells
Sa RN4220 lethal: growth inhibition of S. aureus RN4220, primary screen, OD600 | 16 h | AID 1259311, 2017 | hit rate 0.33% among 330,000 | inhibition, % (concentration not given with the values); in the data active means inhibition above about 85%;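 further: plate controls were untreated cells for no effect and reference antibiotic for full effect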
PfHsp40 yeast: rescue of yeast from PfHsp40 toxicity, primary screen, S. cerevisiae, ATP luminescence | S. cerevisiae expressing PfHsp40, growth rescue | growth rescue, % at 12.5 µM | hit rate 0.68% among 340,000 | AID 504582, 2011; in the data active means growth rescue above about 28%, passing the limit was not always enough; inconclusive means no clear call, values can overlap the other calls;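 further: yeast W303a lacking pdr1 and pdr3 grown in galactose medium; growth measured after three days at 30 °C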
CCHF vOTU inh-2: CCHFV vOTU protease inhibitors, confirmation, biochemical, Pep-AMC substrate, fluorescence; AID 686976, 2013; hit rate 17% among 1,900; inhibition, % at 11.5 µM; shares compounds with CCHF vOTU inh-1; Recombinant CCHFV vOTU
Numbers without * were called inactive; ? = inconclusive; . = no result given. Unless noted, no stated cut-off is given here; in the data, active means inhibition above about 30%; inactive means the rest.

SMILES | Sa ugtP lethal | PrP 5UTR inh | PrPC surface inh | CCHF vOTU inh-1 | Sa RN4220 lethal | PfHsp40 yeast | CCHF vOTU inh-2
N#Cc1ccc(-c2nc3ccccc3c(=O)n2O)cc1 | -7 | -16 | 0 | -15 | 4 | 20 | .
Cc1ccccc1-c1cc2c(nn1)-c1ccccc1C2=O | -3 | -42 | -18 | 96* | 17 | 1 | 94*
O=C(CC1CC=CCCC(Cc2ccc(F)cc2)C(=O)OCC2CCCN2C1=O)NC(CO)Cc1ccccc1 (stereo not drawn) | 4 | . | . | . | 1 | . | .
O=C(Nc1cccnc1)OC1CCCC1 | 6 | -21 | -2 | -25 | 5 | 0 | .
CN1CCN(c2cc(N3CCN(C(=O)c4ccco4)CC3)c3c4c(onc24)-c2ccccc2C3=O)CC1 | -8 | -36 | . | . | 0 | 1 | .
CCN(CC)c1nc(N)c2c(N)n(-c3ccccc3C)c(=S)c(C#N)c2c1C#N | -6 | 9 | 11 | 34* | -2 | 1 | 39*
Cc1ccc(SCC(=O)NN=Cc2ccco2)cc1 | 1 | . | . | . | 3 | . | .
CCSC1=N/C(=C\c2ccccc2)C(=O)N1c1ccc(OC)cc1 | 16 | -13 | -2 | 30* | -1 | 1 | -11
CCCCN1C(=N)N([C@@H](C)CN2CCC[C@H]2CN2C(N)=NC[C@@H]2Cc2ccccc2)C[C@H]1[C@H](C)CC | . | -19 | 1 | 12 | . | 1 | .
COCCN1C=C2C(=O)C(C)(OC(=O)C3CCCC3)C(=O)C(c3ccccc3)=C2C=C1CCCC(=O)OC (stereo not drawn) | 3 | -13 | -12 | 34* | 8 | -2 | 39*
CC(C)(C)S(=O)N1Cc2cc(C(=O)N3CCc4ccccc4C3)nc(-c3cccc(-c4cccnc4)c3)c2[C@@H]1CCO (stereo partly drawn) | . | . | -6 | 37* | . | . | 9
Cc1ccc([C@H]2C(C(=O)O)=CC[C@@H](c3ccc(Cl)c(Cl)c3)N2S(=O)(=O)c2ccc(C)cc2)cc1 | 53 | -20 | 7 | 40* | 40 | 4 | 11
CC1=C(C(=O)N(C(C)C)C(C)C)CC(CC(=O)NCC2CCCCC2)C(=O)N1Cc1ccc(C(C)(C)C)cc1 (stereo not drawn) | . | . | 11 | 38* | . | . | 9
Cc1ccc(N2C(=O)N3C(c4ccc(F)cc4)C4C(=O)N(C5CCCCC5)C(=O)C4[C@]3(C)C2=O)cc1 (stereo partly drawn) | 0 | . | . | . | 4 | . | .
O=C1C=CC(=O)c2c(O)c(CO)c(CO)c(O)c21 | . | -5 | -18 | 78* | . | 0 | 69*
O=c1[nH]c(Nc2ccccc2)cc2ccccc12 | 10 | -12 | -2 | 88* | -7 | -1 | 6
CCN(CC)c1ccc(N=Cc2c(O)n(-c3ccccc3)c(=O)[nH]c2=O)cc1 | 8 | -11 | -1 | 30* | 5 | -1 | -20
FC(F)C(F)(F)c1cc(-c2ccc(Cl)cc2)n[nH]1 | -21 | . | -2 | -3 | -11 | . | .
CC(=O)N(C)c1ccc(OCC(O)Cn2c3ccc(Cl)cc3c3cc(Cl)ccc32)cc1 (stereo not drawn) | 15 | -35 | 4 | 31* | 28 | -1 | -4
C=CCNC(=O)C(C#N)=Cc1c(N(Cc2ccccc2)Cc2ccccc2)nc2ccccn2c1=O | -7 | . | . | . | -1 | . | .
CC(C)(C)OC(=O)C(Cc1ccccc1)NC(=O)c1nc[nH]c1C(=O)NC(CCCCN)C(=O)OC(C)(C)C (stereo not drawn) | 2 | . | . | . | 6 | . | .
O=C(O)CC/C(=C\c1ccccc1[N+](=O)[O-])c1nc2ccccc2s1 | 9 | -11 | -6 | -7 | -7 | 1 | .
CCCN(CC(=O)Nc1cccc(Br)c1)CC(=O)Nc1ccc(F)c(F)c1F | -26 | -9 | 14 | 37* | -18 | 3 | -8
COC(=O)C1=C(C(=O)OC)C2N(C)c3ccccc3[C@@]23CC(C(=O)OC)N(C(=O)c2ccco2)C3=N1 (stereo partly drawn) | 2 | . | . | . | 6 | . | .
Cc1nnc(N/N=C/c2ccccc2C(F)(F)F)n1N | . | -18 | -5 | 65* | . | -2 | -8
SMILES | Sa ugtP lethal | PrP 5UTR inh | PrPC surface inh | CCHF vOTU inh-1 | Sa RN4220 lethal | PfHsp40 yeast | CCHF vOTU inh-2
O=C1c2ccccc2-c2nnc(-c3ccc(F)cc3)cc21 | -1 | 7 | -2 | 1 | 18 | 2 | .
COC(=O)C1=C(C(=O)OC)C2N(C)c3ccc(OC)cc3[C@@]23CC(C(=O)OC)N(C(=O)CC(C)C)C3=N1 (stereo partly drawn) | 3 | . | . | . | 3 | . | .
Cc1ccc(S(=O)(=O)N2C(c3ccc(Cl)cc3)CC=C(C(=O)O)C2c2ccccc2F)cc1 (stereo not drawn) | 72 | . | . | . | 19 | . | .
O=C(NC(c1ccc(F)cc1)c1ccc2ccccc2n1)C1CCN(CCOc2ccc(F)cc2)CC1 (stereo not drawn) | . | . | -7 | 32* | . | . | -10
CCCCC1C2=C(CC(C)(C)CC2=O)OC2=C1C(=O)CC(C)(C)C2 | 3 | -34 | -4 | 30* | 13 | 0 | -2
Cn1cccc1/C=C1\SC(=Nc2ccccc2)NC1=O | -12 | -71 | 9 | 6 | 4 | 0 | .
COc1ccccc1NC(=O)c1ccc(NS(=O)(=O)c2ccc(F)c(F)c2F)cc1 | 3 | -9 | 8 | 30* | -5 | 0 | -13
O=[N+]([O-])c1ccc2c(c1)C(N1CCOCC1)C(=CCOc1ccc(Cl)cc1Cl)O2 (stereo not drawn) | -10 | . | . | . | 1 | . | .
NC1=C(Br)C(=O)c2ncccc2C1=O | . | 32 | 16 | 107* | . | -1 | 94*
NC(=NOC(=O)CCCOc1ccccc1)c1ccc(Br)cc1 | 0 | . | . | . | 4 | . | .
O=C1C(=Cc2cn(-c3ccccc3)nc2-c2ccc(OCc3ccccc3)cc2)SC(=S)N1CCS(=O)(=O)O | . | . | -6 | 30* | . | . | 11
O=C(CCNS(=O)(=O)c1ccc(OC(F)(F)F)cc1)NCCc1c[nH]c2ccccc12 | -11 | -35 | -5 | 30* | 4 | 23 | -24
CCOC(=O)C1=C(c2ccccc2)N=c2sc(=Cc3ccc(O)cc3)c(=O)n2C1c1cccs1 (stereo not drawn) | 17 | . | . | . | -7 | . | .
COC(=O)c1cc(C)nc2c1C(=O)C(=O)C=C2N1CCOCC1 | -1 | 9 | -16 | 107* | 0 | 0 | 109*
COc1cc(CNc2ncnc3c2ncn3[C@H]2CN(Cc3cccc(C(F)(F)F)c3)C[C@@H](CO)O2)cc(OC)c1OC | . | . | -2 | 31* | . | . | -9
Cc1c(C=NNC(=O)C2(C)CC2(Cl)Cl)cnn1C (stereo not drawn) | 4 | . | . | . | 4 | . | .
Cc1ccc[n+](C2=C([O-])c3ccccc3C(=O)C2=O)c1 | . | . | -58 | 6 | . | . | .
Cc1cc(NCCCn2ccnc2)n2nc(-c3ccc(Cl)cc3)cc2n1 | -7 | -16 | 0 | 1 | 2 | -1 | .
CC(=O)Nc1cccc(NC(=O)c2cccc(-c3ccc(O)cc3)c2)c1 | 1 | -65 | -7 | -5 | 0 | 0 | .
O=C(C[n+]1cc(-c2ccccc2)n2c1CCCCC2)c1ccc(Cl)cc1 | -14 | -12 | 4 | -7 | -3 | 1 | .

Assay outcomes as filed in PubChem.
